Laboratory results published in PubChem BioAssay.
Calls of active or inactive are those of the source.

Experiments:
[1] = system: Human papillomavirus type 1a protein E7 (residues 44-93); assay: HPV1a E7 fragment binders on microarrays, primary screen, biochemical, small-molecule microarray, residues 44-93, 635 nm fluorescence (AID 1108); settings: small-molecule microarray binding, fluorescence 635 nm; higher = more signal;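 also: E7 fragment applied at 1 µg/mL in TBST for 1 h at 4 C; score combines spot fluorescence with its signal to noise ratio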
[2] = modulators of HCV replicon luciferase signal, primary screen, HCV replication inhibitor project, Huh7 cells, luciferase reporter (AID 1109); settings: 48 h, higher = more signal;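 also: huh7 hepatoma cells harbouring a luciferase neomycin HCV replicon reporter; luciferase luminescence as measure of HCV replicon replication; test concentration not given here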
[3] = target: Left-right determination factor 2 (Homo sapiens) (UniProt O00292); assay: LEFTY2 binders on small-molecule microarrays, primary screen, biochemical, small-molecule microarray, 635 nm fluorescence scan (AID 1110); settings: LEFTY2 binding, higher = more signal
[4] = target: Calmodulin-1 (Homo sapiens) (UniProt P0DP23); assay: CALM1 binders on microarrays, EGTA buffer, profiling panel, biochemical, small-molecule microarray, Cy5-labelled CALM1 (AID 1111); settings: Cy5-CALM1 binding fluorescence, higher = more signal;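 also: labelled calmodulin applied in Tris saline Tween buffer holding calcium plus EGTA and DTT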
[5] = target: Calmodulin-1 (Homo sapiens) (UniProt P0DP23); assay: calcium-bound CALM1 binders on microarrays, profiling panel, artefact control for SMM control-protein annotation, biochemical, small-molecule microarray, Cy5-labelled CALM1, plus calcium (AID 1112); settings: Cy5-CALM1 binding fluorescence, higher = more signal;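 also: score merges spot fluorescence with signal to noise from triplicate slides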
[6] = small-molecule microarray binders of probe aWnt5a, primary screen, biochemical, biotinylated probe, 635/667 nm fluorescence (AID 1113); settings: higher = more signal;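 also: score merges 667 nm fluorescence intensity with signal-to-noise per printed feature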
[7] = small-molecule microarray binders of probe aShh, primary screen, biochemical, biotinylated probe, 635/667 nm fluorescence (AID 1114); settings: higher = more signal;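 also: probe is biotin-labelled aShh protein from a stem cell growth factor screen; measures binding of labelled protein to compounds printed on the slide; score merges feature fluorescence at 667 nm with signal-to-noise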
[8] = small-molecule microarray binders of probe aNog, primary screen, biochemical, biotinylated probe, 635/667 nm fluorescence (AID 1115); settings: higher = more signal;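 also: probe is biotinylated aNog protein used at 0.15 µg/mL for 1 h at 4 C; z-score combines 667 nm fluorescence of each spot with its signal to noise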
[9] = target: Torsin-1A-interacting protein 1 (Homo sapiens) (UniProt Q5JTV8); assay: LAP1 binders from COS7 cell lysate, primary screen, small-molecule microarray, 635/667 nm fluorescence (AID 1116); settings: COS7-hLAP1 lysate binding, 635 nm fluorescence, higher = more signal
[10] = target: Alpha-bungarotoxin (Bungarus multicinctus) (UniProt P60615); assay: alpha-bungarotoxin binders on microarray, profiling panel, artefact control for SMM control protein annotation, biochemical, small-molecule microarray, Alexa647 label, 635/667 nm fluorescence (AID 1117); settings: alpha-BTX-A647 binding fluorescence, higher = more signal
Albumin (Bos taurus) = Albumin (Bos taurus) (UniProt P02769); assay: bovine serum albumin binders on microarray, profiling panel, artefact control for SMM control protein annotation, biochemical, small-molecule microarray, Alexa647 label, 635/667 nm fluorescence (AID 1118); settings: BSA-A647 binding, fluorescence 635 nm, higher = more signal;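 also: score merges 667 nm emission intensity and signal-to-noise per printed compound spot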
[11] = small-molecule microarray binders of probe aXIP, primary screen, biochemical, NeuroSMM set, 635/667 nm fluorescence (AID 1119); settings: higher = more signal, called active from +8 up or from −8 down;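 also: probe is the protein aXip251-270 applied at 1 µg/mL to compound-printed slides; binding of probe to printed compounds measured as 667 nm fluorescence plus signal to noise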
[12] = small-molecule binders of probe aNOTCH3, primary screen, biochemical, small-molecule microarray, 635/667 nm fluorescence (AID 1120); settings: higher = more signal;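 also: probe is a biotin-tagged antibody raised against NOTCH3 rather than NOTCH3 protein; score merges spot fluorescence near 667 nm with spot signal to noise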
[13] = small-molecule binders of probe aNOTCH2, primary screen, biochemical, small-molecule microarray, 635/667 nm fluorescence (AID 1121); settings: higher = more signal;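 also: score merges feature fluorescence read at 667 nm with its signal to noise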
[14] = target: Carbonic anhydrase 2 (Homo sapiens) (UniProt P00918); assay: CAII small-molecule binders, profiling panel, biochemical, small-molecule microarray, Alexa647-labelled CAII (AID 1122); settings: CAII-A647 binding fluorescence, higher = more signal
[15] = COS7 lysate on small-molecule microarray, probe aHis, 635 nm (AID 1123); settings: COS7 cell lysate, fluorescence, higher = more signal;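 also: z-score combines 667nm fluorescence intensity with signal-to-noise per printed compound spot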
[16] = compound binding in COS7 lysate, probe aLAP1, primary screen, cell lysate, small-molecule microarray (AID 1124); settings: probe aLAP1, fluorescence, higher = more signal;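 also: lysate comes from COS7 cells expressing LAP1 and is applied at 0.3 µg/mL; score merges spot fluorescence near 667 nm with signal-to-noise over triplicate slides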
Sam68 (KHDRBS1) = assay: Sam68 small-molecule binders, primary screen, biochemical, small-molecule microarray, 635 nm fluorescence (AID 1125); settings: small-molecule microarray binding, higher = more signal;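 also: score merges 667 nm channel intensity with signal to noise over triplicate slides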
[17] = system: Chordin-like protein 2 (CHRDL2); assay: CHRDL2 small-molecule binders, primary screen, biochemical, small-molecule microarray, 635 nm fluorescence (AID 1126); settings: small-molecule microarray binding, fluorescence 635 nm; higher = more signal;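 also: printed compound slides probed with Chrdl2 protein at 4 µg/mL for 1 h at 4 C; score merges 667 nm emission intensity with signal to noise over three replicate slides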
[18] = target: Concanavalin-A (Canavalia ensiformis) (UniProt P02866); assay: ConA small-molecule binders, primary screen, artefact control for SMM control protein annotation, biochemical, small-molecule microarray, Alexa647 label, 635 nm (AID 1127); settings: ConA-A647 binding fluorescence, higher = more signal;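 also: z combines 667 nm emission intensity with signal-to-noise across three replicate slides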
Sequence of Concanavalin-A (Canavalia ensiformis) (P02866 whole entry, looked up): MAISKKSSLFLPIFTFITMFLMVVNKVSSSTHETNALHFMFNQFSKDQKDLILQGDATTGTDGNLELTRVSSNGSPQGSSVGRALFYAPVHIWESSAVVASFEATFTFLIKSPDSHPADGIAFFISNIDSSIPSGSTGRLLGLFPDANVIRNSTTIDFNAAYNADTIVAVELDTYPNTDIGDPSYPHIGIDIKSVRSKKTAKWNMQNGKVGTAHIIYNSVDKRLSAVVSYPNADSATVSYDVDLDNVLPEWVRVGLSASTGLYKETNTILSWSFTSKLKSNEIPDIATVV

Sequence of Albumin (Bos taurus) (P02769 whole entry, looked up): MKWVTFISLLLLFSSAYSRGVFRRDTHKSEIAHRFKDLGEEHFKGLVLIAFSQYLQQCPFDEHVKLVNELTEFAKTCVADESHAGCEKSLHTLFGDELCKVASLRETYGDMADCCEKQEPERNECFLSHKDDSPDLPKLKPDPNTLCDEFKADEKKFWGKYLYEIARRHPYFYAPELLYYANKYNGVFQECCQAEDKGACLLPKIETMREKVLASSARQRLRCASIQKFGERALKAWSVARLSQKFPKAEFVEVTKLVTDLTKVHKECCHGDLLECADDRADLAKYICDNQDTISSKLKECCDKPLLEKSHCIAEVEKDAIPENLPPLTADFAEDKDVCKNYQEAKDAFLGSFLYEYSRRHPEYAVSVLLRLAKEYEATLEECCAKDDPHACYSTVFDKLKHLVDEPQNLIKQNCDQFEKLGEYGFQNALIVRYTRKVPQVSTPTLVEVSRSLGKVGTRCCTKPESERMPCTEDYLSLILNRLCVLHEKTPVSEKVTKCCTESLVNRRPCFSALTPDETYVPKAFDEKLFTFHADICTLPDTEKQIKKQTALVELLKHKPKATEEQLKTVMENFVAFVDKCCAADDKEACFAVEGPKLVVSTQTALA
Sequence of Left-right determination factor 2 (Homo sapiens) (O00292 whole entry, looked up): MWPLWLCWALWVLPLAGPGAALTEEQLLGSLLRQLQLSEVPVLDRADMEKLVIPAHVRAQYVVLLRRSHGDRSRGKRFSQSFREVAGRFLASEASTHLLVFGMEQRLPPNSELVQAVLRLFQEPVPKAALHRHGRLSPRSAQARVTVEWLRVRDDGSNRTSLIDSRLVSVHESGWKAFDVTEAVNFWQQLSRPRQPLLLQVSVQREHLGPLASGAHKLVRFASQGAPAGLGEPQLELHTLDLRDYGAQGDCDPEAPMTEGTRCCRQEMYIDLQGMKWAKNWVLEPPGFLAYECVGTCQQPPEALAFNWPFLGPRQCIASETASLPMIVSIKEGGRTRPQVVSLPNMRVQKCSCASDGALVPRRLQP
Sequence of Torsin-1A-interacting protein 1 (Homo sapiens) (Q5JTV8 whole entry, looked up): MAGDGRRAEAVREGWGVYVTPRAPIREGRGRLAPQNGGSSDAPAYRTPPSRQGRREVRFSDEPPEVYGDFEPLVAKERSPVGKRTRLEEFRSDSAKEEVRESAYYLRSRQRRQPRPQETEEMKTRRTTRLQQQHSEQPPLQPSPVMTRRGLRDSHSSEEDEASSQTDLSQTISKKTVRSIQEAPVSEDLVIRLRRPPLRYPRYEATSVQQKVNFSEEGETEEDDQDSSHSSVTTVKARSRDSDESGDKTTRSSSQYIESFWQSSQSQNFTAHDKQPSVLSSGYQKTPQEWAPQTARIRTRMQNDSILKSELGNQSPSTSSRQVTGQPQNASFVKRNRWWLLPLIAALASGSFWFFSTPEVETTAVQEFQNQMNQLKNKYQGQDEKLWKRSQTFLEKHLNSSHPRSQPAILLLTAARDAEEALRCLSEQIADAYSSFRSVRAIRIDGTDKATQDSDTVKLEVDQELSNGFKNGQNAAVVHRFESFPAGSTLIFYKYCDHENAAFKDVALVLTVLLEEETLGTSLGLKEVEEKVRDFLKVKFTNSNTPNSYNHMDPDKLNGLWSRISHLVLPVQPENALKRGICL
Sequence of Alpha-bungarotoxin (Bungarus multicinctus) (P60615 whole entry, looked up): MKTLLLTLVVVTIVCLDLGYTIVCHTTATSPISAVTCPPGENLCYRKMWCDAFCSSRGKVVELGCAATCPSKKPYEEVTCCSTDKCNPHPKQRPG

| SMILES | composite z-score [1] | z-score [2] | composite z-score [3] | composite z-score [4] | composite z-score [5] | composite z-score [6] | composite z-score [7] | composite z-score [8] | composite z-score [9] | composite z-score [10] | composite z-score (Albumin (Bos taurus)) | composite Z-score [11] | composite z-score [12] | composite z-score [13] | composite z-score [14] | composite z-score [15] | composite z-score [16] | composite z-score (Sam68 (KHDRBS1)) | composite z-score [17] | composite z-score [18] |
| --- | --- | --- | --- | --- | --- | --- | --- | --- | --- | --- | --- | --- | --- | --- | --- | --- | --- | --- | --- | --- |
| CCOC(=O)[C@H]1C/C=C/C[C@H](C(=O)OCC)C(=O)O[C@H]2[C@@H](OC)O[C@H](CO)[C@@H](OC(=O)Nc3ccc(OC)cc3)[C@@H]2OC1=O | 0.89 | -2.82 | 0.721 | 0.433 | 0.118 | 0.0395 | -0.0146 | 0.206 | 0.753 | 1.09 | 0.441 | 0.937 (inactive) | 0.292 | 0.0196 | 0.475 | 0.984 | 1.16 | 1.32 | 0.37 | 0.92 |
| C=CC[C@]12N=C(c3ccc(OCCCO)cc3)O[C@H]1c1ccccc1N(C)C2=O | 0.871 | -1.57 | 0.0374 | 0.287 | -0.274 | 0.0169 | 0.287 | 1.99 | 1.41 | 0.707 | 0.0095 | 2.56 (inactive) | 0.336 | 0.0424 | 0.308 | 2.73 | 1.14 | 1.21 | 0.76 | 0.989 |
| C[C@]1(C(=O)NC2CC2)c2ccccc2C(=O)N(Cc2ccc(OC(F)(F)F)cc2)[C@H]1c1ccc(CO)cc1 | -0.633 | -0.144 | -1.07 | -0.42 | 0.479 | -0.0792 | -0.0243 | 0.625 | 0.297 | 0.585 | -0.85 | -0.0189 (inactive) | 0.0271 | 0.0049 | 0.37 | 0.209 | 0.0915 | 0.0003 | -1.14 | -0.698 |
| C[C@H]1ON(c2ccc(C(=O)OC(C)(C)C)cc2)[C@@H](c2ccc(O)cc2)[C@@H]1C(=O)N1C(=O)OC[C@@H]1c1ccccc1 | 0.644 | -3.09 | 0.465 | 0.403 | -0.32 | -0.0977 | -0.341 | -0.383 | 0.165 | 0.413 | 0.393 | -0.281 (inactive) | 0.0218 | -0.126 | 0.454 | 0.741 | 0.295 | 1.32 | 0.456 | 0.768 |
| O=c1cccc(-c2ccc(C(F)(F)F)cc2)o1 | -1.57 | 0.587 | -0.534 | -0.271 | 0.238 | -0.0685 | 0.163 | -0.0446 | -0.333 | -0.364 | -0.309 | -0.275 (inactive) | -0.122 | -0.11 | -0.14 | -0.89 | 0.0441 | -1.03 | -0.291 | -0.0038 |
| CC(C)(C)OC(=O)CC[C@@]1(C(=O)O)N=C(c2ccc(OCCCO)cc2)O[C@@H]1c1ccccc1 | 1.16 | 0.344 | -0.499 | 0.357 | 0.145 | 0.0799 | 0.0611 | 0.955 | 0.117 | 1.54 | 0.273 | -0.204 (inactive) | -0.1 | -0.0037 | 0.824 | 1.98 | -0.021 | 0.721 | -0.811 | 0.335 |
| COc1c(C)cc(-c2cc3c(c(-c4ccccc4)n2)[Si](C(C)C)(C(C)C)OC3)cc1C | -0.689 | -0.268 | -0.0473 | -0.319 | -0.119 | -0.184 | -0.153 | -0.122 | -0.16 | 0.857 | 0.247 | 0.478 (inactive) | -0.116 | -0.21 | -0.185 | -0.591 | -0.154 | -0.5 | 0.652 | 0.134 |
| C[C@H]1C2=C3C(CC[C@H]4C(OCc5ccc(F)cc5C(F)(F)F)OC[C@](C)([C@@H]34)N(C(=O)OC(C)(C)C)C2)C(CO)C1CO (stereo not given in full) | 1.34 | -2.81 | -0.593 | 2.4 | 0.861 | 0.114 | 0.255 | -0.697 | 0.222 | 0.671 | 0.953 | 1.08 (inactive) | 0.266 | 0.0831 | 0.352 | 3.19 | 0.505 | 1.31 | -1.44 | 0.862 |
| COc1ccc(C(O)C2C=CC3C(=O)N(C)C(=O)C3N2N2CCCCC2)cc1 (stereo not given) | 0.069 | 0.633 | 0.108 | 0.204 | 0.3 | 0.1 | 0.457 | 1.07 | 2.36 | 0.55 | 0.999 | 0.0811 (inactive) | 0.272 | 0.233 | 0.761 | 2.14 | 0.986 | 1.1 | 0.248 | 1.11 |
| COC(=O)[C@@]1(Cc2ccc(OC)cc2)[C@H]2c3cc(C(=O)N(C)C)n(Cc4nc5ccccc5[nH]4)c3C[C@H]2CN1C(=O)c1ccccc1 | 1.48 | -1.81 | -0.314 | 2.08 | 1.06 | 0.343 | 0.361 | 1.81 | 0.564 | 1.26 | 0.997 | -0.119 (inactive) | 0.515 | -0.112 | 0.781 | 2.27 | -0.0637 | 1.32 | -0.54 | 1.19 |
| O=C1c2ccccc2[C@@]2(Cc3ccccc3N(C3CC3)C2=O)[C@H](c2ccc(CO)cc2)N1C1CCCCC1 | 0.0731 | 0.056 | -0.825 | 0.0762 | 0.347 | -0.096 | 0.107 | -0.0165 | -0.502 | 0.233 | 0.804 | -0.481 (inactive) | -0.125 | -0.0804 | 0.269 | 0.154 | 0.586 | -0.728 | -0.431 | -1.02 |
| CN(C)CCCNC(=O)[C@@H]1c2ccccc2C(=O)N(Cc2ccc(OC(F)(F)F)cc2)[C@H]1c1ccc(CO)cc1 | 1.35 | -2.08 | -0.0765 | -0.226 | -0.919 | 0.0003 | 0.0278 | -0.309 | 0.724 | 0.243 | -0.298 | 0.729 (inactive) | 0.0469 | -0.115 | 0.398 | 1.4 | 0.602 | 1.26 | 0.151 | 0.675 |
